# Only some compounds are listed: those with a hit (about 7.4% of all), similar ones and a draw of the others.
# SMN2 splice up: qHTS Assay for Enhancers of SMN2 Splice Variant Expression; HEK293 SMN2-luciferase splicing reporter, luminescence, 30-36 h; Potency, µM (highest dose often 46.1 µM), for the others: at the top dose activity change, positive = activation, most hits filed as activators; actives 2.8% (n = 210,000); also: % of control where 0% means no effect; nearly all actives have a fitted effect of over 55% in size
#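 HEK293 cells carry an SMN2 minigene-luciferase reporter in which exon 7 inclusion puts luciferase in frame. Cells were seeded at 2000 cells/well, attached for 10-12 hours, then exposed to compounds for 30-36 hours at 37C before ONE-Glo luminescence.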
# Rab9 promoter act: qHTS Assay for Rab9 Promoter Activators; Huh7 Rab9 promoter-luciferase reporter, luminescence, 24 h; AID 485297, 2010; Potency, µM (titrated, usually from 9.22 µM), for the others: top-dose activation, negative = inhibition, actives largely listed as activators; actives 2.8% (n = 320,000); also: % of control where 0% means no effect; nearly all actives have a fitted effect of over 60% in size
#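 Promoter activation is measured as luciferase luminescence in Huh7 cells stably transfected with a Rab9 promoter–luciferase construct, following 24 h compound exposure at 37 °C and 10 min reagent incubation at ambient temperature.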
# ELG1 genotox: qHTS screen for small molecules that induce genotoxicity in human embryonic kidney (HEK293T) cells expressing luciferase-tagged ELG1. HEK293T ELG1-luciferase reporter, luminescence, 16 h. Potency, µM (titrated, usually from 46 µM), for inactives: top-dose activity change, positive = activation, hits mostly activators. actives 1.3% (n = 330,000). AID 504466, 2011; also: % of control where 0% means no effect; nearly all actives have a fitted effect of over 60% in size
#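 Step 1: seed 2,000 HEK293T ELG1-luciferase cells per well. Step 2: add compound or DMSO, incubate 16 hr at 37 °C. Step 3: ONE-Glo, 30 min at room temperature, read luminescence.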
# FLuc modulator: qHTS profiling assay for firefly luciferase inhibitor/activator using purifed enzyme and Km concentrations of substrates (counterscreen for miR-21 project); actives 6.9% (n = 360,000); AID 588342, 2011; purified FLuc, Km substrates, luminescence inhibition; Potency, µM (titrated, usually from 57.5 µM), for inactives: at the top dose activity change, negative = inhibition, actives largely listed as inhibitors; Luciferin 4-monooxygenase (Photinus pyralis), P08659;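 also: plate controls were vehicle for no effect and reference inhibitor for full effect; nearly all actives have a fitted effect of over 55% in size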
# Target sequence (P08659 whole entry, looked up): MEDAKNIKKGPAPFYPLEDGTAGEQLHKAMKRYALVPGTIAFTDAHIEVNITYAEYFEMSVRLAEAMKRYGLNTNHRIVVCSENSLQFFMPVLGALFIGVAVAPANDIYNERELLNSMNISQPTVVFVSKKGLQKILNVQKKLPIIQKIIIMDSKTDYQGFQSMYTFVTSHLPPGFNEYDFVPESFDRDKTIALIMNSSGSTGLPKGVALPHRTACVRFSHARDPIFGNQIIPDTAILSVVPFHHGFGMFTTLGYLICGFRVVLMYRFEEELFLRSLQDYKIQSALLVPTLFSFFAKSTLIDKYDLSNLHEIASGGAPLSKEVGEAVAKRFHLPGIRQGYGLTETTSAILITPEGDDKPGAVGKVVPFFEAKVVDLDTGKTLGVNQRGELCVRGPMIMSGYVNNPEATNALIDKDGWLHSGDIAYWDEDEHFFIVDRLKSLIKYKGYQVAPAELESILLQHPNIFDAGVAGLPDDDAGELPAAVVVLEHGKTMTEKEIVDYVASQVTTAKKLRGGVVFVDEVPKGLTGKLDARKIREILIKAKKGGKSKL
#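 Purified P. pyralis luciferase, 10 nM final, with Km-level 10 uM D-luciferin and 10 uM ATP in 50 mM Tris acetate pH 7.5, 10 mM Mg acetate, 0.01% Tween-20, 0.05% BSA; 6-point qHTS titration about 60 µM downward; luminescence read.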
# NPC1 prom act: qHTS Assay for NPC1 Promoter Activators; Huh7 NPC1 promoter luciferase reporter, 24 h; Potency, µM (series often up to 9.22 µM), inactives show at the highest dose activation, usual class: activators; actives 2.4% (n = 320,000); also: % of control where 0% means no effect; nearly all actives have a fitted effect of over 60% in size
#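 Readout is luciferase luminescence, reflecting NPC1 promoter activation in stably transfected Huh7 cells after 24 h compound exposure at 37 °C in reduced-serum medium with 10% FBS.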
# * hit, by the source's call; ? = inconclusive; . = not tested or not shown. Calls follow the shape of the dose curve; as a rule, active = well fitted curve in the direction sought with a large enough effect; inconclusive = small, poorly fitted or top-dose-only effect, or another doubt; inactive = no such curve, though single readings can be large; an effect the other way counts as inactive or inconclusive. Potency is read from the fitted curve at half-maximal effect.
SMILES,SMN2 splice up,Rab9 promoter act,ELG1 genotox,FLuc modulator,NPC1 prom act
COc1ccc(Nc2cc(C)c3c(O)cccc3n2)cc1,.,20%,4%,21µM*,7%
O=C(Nc1nccs1)c1cccnc1Cl,.,-4%,2%,-2%,1%
COc1ccccc1-c1nc(-c2ccc(C)nc2OC)no1,13µM*,2µM*,8.2µM*,4.3µM*,4µM*
Cc1cc(NC(=O)c2cc(CC(C)C)on2)no1,21%,3%,13µM*,11µM*,2%
COc1cccc(/C=C/c2nc(C#N)c(NCCc3ccc(OC)c(OC)c3)o2)c1,-11%,.,.,1%,.
CCCCOC(=O)Nc1nnc(C(C)C)s1,?,2.2µM*,?,?,2.8µM*
O=C(N/N=C/c1ccccn1)c1cccc(NC(=O)c2ccccc2Cl)c1,.,15%,9%,17µM*,3%
COc1ccc(C(=O)N/N=C(\C)c2cccc(NC(=O)c3ccc(F)cc3)c2)c(OC)c1,.,30%,3%,4.3µM*,30%
Cc1ccc(NC(=O)c2sc3nc(-c4ccc(F)cc4)cn3c2C)c(C)c1,.,.,.,1%,.
COCCCn1c(C(=O)NCCN2CCOCC2)cc2c(=O)n3ccccc3nc21,.,-2%,10%,2.7µM*,-4%
O=C(O)/C=C/C(=O)Nc1ccccc1C(=O)OCC(=O)c1ccc2c(c1)OCCO2,-1%,15%,12%,0.19µM*,2%
Cc1cc(Cl)ccc1NC(=O)Cn1nnc2sc(-c3ccccc3)cc2c1=O,1%,.,.,-1%,.
CC(=O)Nc1ccc(NC(=O)c2ncoc2-c2ccco2)cc1,.,.,.,19µM*,.
CCc1nnc(NC(=O)CSc2nc(-c3ccccc3)cc(-c3ccc(F)cc3)c2C#N)s1,-16%,-2%,2%,6%,-7%
CC(C)(C)NC(=O)CSc1ncccc1-c1nc2ccccc2[nH]1,.,-1%,8%,24µM*,3%
COc1cccc(CCc2ccccc2OCC[C@@H]2C[C@@H](O)CN2C)c1,-38%,.,.,.,.
O=C(O)/C=C/c1ccc(OCc2cccc(F)c2)cc1,.,-2%,26%,17µM*,1%
CCCN1C(=O)c2cc(C(=O)O)ccc2C1O (stereo unspecified),8%,-5%,0%,0%,2%
O=C(NCCc1ccc(Cl)cc1)c1cccc(NC2=NC3CS(=O)(=O)CC3S2)c1 (stereo unspecified),.,0%,0%,17µM*,-2%
Cc1nc2scc(-c3cccs3)c2c(=O)o1,3%,-2%,-2%,-1%,-2%
CNc1cc([N+](=O)[O-])ccc1N/C=C/C(=O)c1cccs1,-27%,3%,-3%,-1%,-3%
Cc1cccc(NC(=O)Cc2noc3ccccc23)c1,13µM*,?,?,17µM*,?
Cc1ccc(N2C(=O)c3ccccc3C2O)nc1 (stereo unspecified),0.56µM*,0.28µM*,?,1.5µM*,?
CCc1ccc(CCC(=O)Nc2ccccc2C(=O)O)o1,?,?,?,19µM*,?
CC(C)CCNC(=O)CCCC1=NS(=O)(=O)c2ccccc2N1,-5%,1%,-2%,0%,0%
Cc1ccc2[nH]cc(CCNC(=O)C3CCCO3)c2c1 (stereo unspecified),.,0%,-3%,0%,-10%
CCOc1ccc(/C=C2\N=C(c3cccs3)OC2=O)cc1OC,26%,2%,-1%,-24%,-1%
CC1CCN(c2nc3ccc(C(=O)N4CCN(Cc5ccccc5)CC4)cc3s2)CC1,-57%,25%,?,17µM*,16%
CCc1c(C)sc(NC(=O)c2noc(C)c2[N+](=O)[O-])c1C#N,-25%,3%,3%,11µM*,-2%
COc1cccc(NC(=O)CSc2nnc(-c3cc(C)n(-c4ccccc4)c3C)o2)c1,-42%,19%,15%,12µM*,21%

# Screens (PubChem BioAssay)
